Measured values published in PubChem BioAssay (NCI).
The panel holds about 83,000 compounds, 20% with a hit somewhere; the sample as a whole holds those more often.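 Cells were grown in 96-well plates and exposed to the test compound at a single concentration for 48 hours; results are reported as percent growth, with values below 10 considered active.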 Calls of active or inactive are those of the source.

How the values were obtained:
Experiment in all cases: NCI-60 one-dose screen, 48 h (100 = growth as untreated, 0 = no growth, -100 = all killed)
Settings in all cases: 10 µM unless noted
EKVX NSCLC = tested on: EKVX NSCLC
SN12C renal = tested on: SN12C renal
UO-31 renal = tested on: UO-31 renal
TK-10 renal = tested on: TK-10 renal
ACHN renal = tested on: ACHN renal
CAKI-1 renal = tested on: CAKI-1 renal
A498 renal = tested on: A498 renal
CCRF-CEM leukemia = tested on: CCRF-CEM leukemia
MOLT-4 leukemia = tested on: MOLT-4 leukemia
SR leukemia = tested on: SR leukemia
RPMI-8226 leukemia = tested on: RPMI-8226 leukemia
OVCAR-8 ovarian = tested on: OVCAR-8 ovarian
OVCAR-5 ovarian = tested on: OVCAR-5 ovarian
SK-OV-3 ovarian = tested on: SK-OV-3 ovarian
IGROV1 ovarian = tested on: IGROV1 ovarian
OVCAR-3 ovarian = tested on: OVCAR-3 ovarian
HS 578T breast = tested on: HS 578T breast
NCI/ADR-RES ovarian = tested on: NCI/ADR-RES ovarian
T-47D breast = tested on: T-47D breast
OVCAR-4 ovarian = tested on: OVCAR-4 ovarian

Measured: growth

COc1ccc(-c2nc3sccn3c2-c2ccnc(S(C)(=O)=O)n2)cc1
inactive: EKVX NSCLC 79.7% | SN12C renal 93.4% | TK-10 renal 117% | ACHN renal 74.2% | A498 renal 120% | CCRF-CEM leukemia 77.8% | MOLT-4 leukemia 87.2% | SR leukemia 40.5% | RPMI-8226 leukemia 86.5% | OVCAR-8 ovarian 111% | OVCAR-5 ovarian 96.7% | SK-OV-3 ovarian 105% | IGROV1 ovarian 37.9% | OVCAR-3 ovarian 84.3% | HS 578T breast 94.3% | NCI/ADR-RES ovarian 104% | T-47D breast 36.4%
active: UO-31 renal -82% | CAKI-1 renal -69%

ClC1=C(Cl)C(Cl)=C(Cl)C1=C/C=C/c1ccccc1
inactive: OVCAR-4 ovarian 14.7%
active: EKVX NSCLC -6.52% | SN12C renal -46% | UO-31 renal -50.9% | TK-10 renal -5.53% | ACHN renal -74% | CAKI-1 renal -4.48% | A498 renal -87.4% | CCRF-CEM leukemia -21.4% | MOLT-4 leukemia -23.5% | SR leukemia -43.2% | OVCAR-8 ovarian -41.7% | OVCAR-5 ovarian -77.9% | SK-OV-3 ovarian -22% | OVCAR-3 ovarian -88.7% | HS 578T breast -5.58% | NCI/ADR-RES ovarian -0.902% | T-47D breast -4.63%

CN1C(=O)C(=Cc2cn(Cc3ccccc3)c3ccc(Br)cc23)C(=O)N(C)C1=O
active: A498 renal -91.3%
inactive: EKVX NSCLC 108% | SN12C renal 96.6% | UO-31 renal 90.1% | TK-10 renal 58.3% | ACHN renal 96.3% | CAKI-1 renal 97.1% | CCRF-CEM leukemia 101% | MOLT-4 leukemia 87.6% | RPMI-8226 leukemia 92.6% | OVCAR-8 ovarian 97.9% | OVCAR-5 ovarian 14% | OVCAR-4 ovarian 107% | SK-OV-3 ovarian 90.4% | IGROV1 ovarian 97.3% | OVCAR-3 ovarian 103% | HS 578T breast 113% | NCI/ADR-RES ovarian 96.9% | T-47D breast 83.7%

CC(=O)NC1(C(=O)O)CCCC1
inactive: EKVX NSCLC 112% | SN12C renal 114% | UO-31 renal 99.9% | TK-10 renal 117% | ACHN renal 105% | CAKI-1 renal 111% | A498 renal 105% | CCRF-CEM leukemia 96.4% | MOLT-4 leukemia 109% | SR leukemia 108% | OVCAR-8 ovarian 99.8% | OVCAR-5 ovarian 158% | OVCAR-4 ovarian 112% | SK-OV-3 ovarian 118% | OVCAR-3 ovarian 112% | HS 578T breast 122% | NCI/ADR-RES ovarian 140% | T-47D breast 128%

O=C(Nc1ccc(Cl)cc1Cl)Nc1ccc(-c2cccnc2)cc1N1CCC(CO)CC1
active: A498 renal 6.41% | MOLT-4 leukemia -0.573% | RPMI-8226 leukemia 9.15% | SK-OV-3 ovarian 4.28%
inactive: EKVX NSCLC 50.6% | SN12C renal 30.7% | UO-31 renal 17% | TK-10 renal 52.8% | ACHN renal 41.1% | CAKI-1 renal 25.5% | CCRF-CEM leukemia 17.8% | OVCAR-8 ovarian 32.8% | OVCAR-5 ovarian 48.5% | OVCAR-4 ovarian 53.2% | IGROV1 ovarian 34.8% | OVCAR-3 ovarian 24.9% | HS 578T breast 36.4% | NCI/ADR-RES ovarian 30.7% | T-47D breast 17.5%

c1ccc(Nc2nnc(-c3cc(-c4cccnc4)n(-c4ccccc4)n3)s2)cc1
inactive: EKVX NSCLC 83% | SN12C renal 87.7% | UO-31 renal 56.9% | TK-10 renal 88.6% | ACHN renal 81.7% | CAKI-1 renal 46.4% | A498 renal 74.4% | CCRF-CEM leukemia 72.6% | MOLT-4 leukemia 56.5% | SR leukemia 67.1% | OVCAR-8 ovarian 59.9% | OVCAR-5 ovarian 105% | SK-OV-3 ovarian 109% | IGROV1 ovarian 108% | OVCAR-3 ovarian 106% | HS 578T breast 119% | NCI/ADR-RES ovarian 62.4% | T-47D breast 51.3%

CN(CCOc1ccc(CC2SC(=O)NC2=O)cc1)c1ccccn1 (centres undefined)
inactive: EKVX NSCLC 101% | SN12C renal 88.2% | UO-31 renal 72.1% | TK-10 renal 103% | ACHN renal 84.9% | CAKI-1 renal 96.3% | A498 renal 110% | CCRF-CEM leukemia 108% | MOLT-4 leukemia 119% | RPMI-8226 leukemia 104% | OVCAR-8 ovarian 91.9% | OVCAR-5 ovarian 95.2% | OVCAR-4 ovarian 110% | SK-OV-3 ovarian 106% | IGROV1 ovarian 97.9% | OVCAR-3 ovarian 110% | HS 578T breast 100% | NCI/ADR-RES ovarian 101% | T-47D breast 102%

CC(=O)O[C@H]1C(=O)[C@@]2(C)C([C@H](OC(=O)c3ccccc3)[C@]3(O)C[C@H](OC(=O)[C@H](O)[C@@H](NC(=O)c4ccccc4)c4ccccc4)C(C)=C1C3(C)C)[C@]1(OC(C)=O)CO[C@@H]1C[C@@H]2O (some centres undefined)
inactive: EKVX NSCLC 48.3% | SN12C renal 38.1% | UO-31 renal 33.6% | TK-10 renal 20.6% | ACHN renal 41% | CAKI-1 renal 44.7% | A498 renal 30.8% | CCRF-CEM leukemia 14% | MOLT-4 leukemia 28.3% | OVCAR-8 ovarian 26.6% | OVCAR-5 ovarian 27.2% | OVCAR-4 ovarian 46.5% | SK-OV-3 ovarian 18.1% | IGROV1 ovarian 42% | HS 578T breast 14.9% | NCI/ADR-RES ovarian 43.9% | T-47D breast 47.3%
active: RPMI-8226 leukemia 3.77% | OVCAR-3 ovarian -9.4%

Cc1nn(-c2ccccc2)c2c1oc(=O)c1cc(Cl)ccc12
inactive: EKVX NSCLC 93.2% | SN12C renal 101% | UO-31 renal 102% | TK-10 renal 111% | ACHN renal 101% | CAKI-1 renal 84.9% | A498 renal 90.9% | CCRF-CEM leukemia 98.1% | MOLT-4 leukemia 134% | RPMI-8226 leukemia 101% | OVCAR-8 ovarian 101% | OVCAR-5 ovarian 111% | OVCAR-4 ovarian 113% | SK-OV-3 ovarian 106% | IGROV1 ovarian 86.5% | OVCAR-3 ovarian 85.8% | HS 578T breast 175% | NCI/ADR-RES ovarian 108% | T-47D breast 105%

OC(Cc1cccnc1)c1ccccc1 (centres undefined)
inactive: EKVX NSCLC 113% | SN12C renal 99.3% | UO-31 renal 93.3% | TK-10 renal 109% | ACHN renal 101% | CAKI-1 renal 119% | A498 renal 86.5% | CCRF-CEM leukemia 80.2% | MOLT-4 leukemia 94.3% | SR leukemia 92.6% | OVCAR-8 ovarian 96.5% | OVCAR-5 ovarian 92.8% | OVCAR-4 ovarian 107% | SK-OV-3 ovarian 112% | IGROV1 ovarian 114% | HS 578T breast 112% | NCI/ADR-RES ovarian 107% | T-47D breast 112%

COC1CC2CCC(C)C(O)(O2)C(=O)C(=O)N2CCCCC2C(=O)OC(C(C)CC2CCC(O)C(OC)C2)CC(=O)C(C)C=C(C)C(O)C(OC)C(=O)C(C)CC(C)/C=C/C=C/C=C1C (centres undefined)
inactive: EKVX NSCLC 30.3% | SN12C renal 48.2% | UO-31 renal 21.5% | TK-10 renal 49.7% | ACHN renal 40.3% | CAKI-1 renal 49% | CCRF-CEM leukemia 37.9% | MOLT-4 leukemia 21.4% | RPMI-8226 leukemia 23.5% | OVCAR-8 ovarian 38.2% | OVCAR-5 ovarian 59.2% | OVCAR-4 ovarian 34.5% | SK-OV-3 ovarian 52.9% | IGROV1 ovarian 15.5% | OVCAR-3 ovarian 50% | HS 578T breast 45.2% | NCI/ADR-RES ovarian 49.1% | T-47D breast 31.1%
active: A498 renal -5.92%

CC[C@@H]1OC(=O)[C@H](C)[C@@H](O[C@H]2C[C@@](C)(OC)[C@@H](O)[C@H](C)O2)[C@H](C)[C@@H](O[C@@H]2O[C@H](C)C[C@H](N(C)C)[C@H]2O)[C@](C)(O)C[C@@H](C)[C@@H]2N[C@@H](COCCOC)O[C@H]([C@H]2C)[C@]1(C)O
inactive: EKVX NSCLC 102% | SN12C renal 98.9% | UO-31 renal 81.5% | TK-10 renal 119% | ACHN renal 102% | CAKI-1 renal 96.6% | A498 renal 119% | CCRF-CEM leukemia 82.4% | MOLT-4 leukemia 90.1% | RPMI-8226 leukemia 88.8% | OVCAR-8 ovarian 102% | OVCAR-5 ovarian 105% | OVCAR-4 ovarian 106% | SK-OV-3 ovarian 109% | IGROV1 ovarian 108% | OVCAR-3 ovarian 124% | HS 578T breast 115% | NCI/ADR-RES ovarian 101% | T-47D breast 105%

CC(C)C(=O)Cc1cnccn1
inactive: EKVX NSCLC 99.4% | SN12C renal 98.6% | UO-31 renal 90.8% | TK-10 renal 104% | ACHN renal 108% | CAKI-1 renal 83.4% | A498 renal 101% | CCRF-CEM leukemia 115% | MOLT-4 leukemia 123% | RPMI-8226 leukemia 109% | OVCAR-8 ovarian 102% | OVCAR-5 ovarian 108% | OVCAR-4 ovarian 117% | SK-OV-3 ovarian 116% | IGROV1 ovarian 106% | OVCAR-3 ovarian 111% | HS 578T breast 96.4% | NCI/ADR-RES ovarian 101% | T-47D breast 109%

CC(C)C/C(=N\NC(=O)c1ccncc1)c1cc(Cl)ccc1O
inactive: EKVX NSCLC 25.7% | SN12C renal 26.3% | UO-31 renal 10.9% | TK-10 renal 15.4% | ACHN renal 13.3% | A498 renal 49.5% | OVCAR-8 ovarian 11.7% | OVCAR-5 ovarian 37.3% | OVCAR-4 ovarian 14.5% | SK-OV-3 ovarian 24.5% | OVCAR-3 ovarian 11.1% | T-47D breast 25.1%
active: CAKI-1 renal 3.32% | CCRF-CEM leukemia 7.99% | MOLT-4 leukemia 3.56% | SR leukemia 6.34% | IGROV1 ovarian 9.3% | NCI/ADR-RES ovarian 5.17%

NS(=O)(=O)c1ccc(NC2=C(Cl)C(=O)c3ccccc3C2=O)cc1
inactive: EKVX NSCLC 107% | SN12C renal 87% | UO-31 renal 53.2% | TK-10 renal 164% | ACHN renal 78.3% | CAKI-1 renal 107% | A498 renal 163% | CCRF-CEM leukemia 85.7% | MOLT-4 leukemia 73.6% | RPMI-8226 leukemia 61.2% | OVCAR-8 ovarian 88.6% | OVCAR-5 ovarian 102% | OVCAR-4 ovarian 94.4% | SK-OV-3 ovarian 90.2% | IGROV1 ovarian 75.3% | OVCAR-3 ovarian 98% | HS 578T breast 142% | NCI/ADR-RES ovarian 93.6%
active: T-47D breast -48.3%

C=CC1=C(C(=O)O)N2C(=O)[C@@H](NC(=O)/C(=N\O)c3csc(N)n3)[C@H]2SC1 (stereo in doubt)
inactive: EKVX NSCLC 103% | SN12C renal 112% | UO-31 renal 91.7% | TK-10 renal 122% | ACHN renal 96.7% | CAKI-1 renal 99.2% | A498 renal 95.1% | CCRF-CEM leukemia 98.1% | MOLT-4 leukemia 104% | RPMI-8226 leukemia 113% | OVCAR-8 ovarian 102% | OVCAR-5 ovarian 95.7% | OVCAR-4 ovarian 108% | SK-OV-3 ovarian 107% | IGROV1 ovarian 120% | OVCAR-3 ovarian 108% | HS 578T breast 103% | NCI/ADR-RES ovarian 98% | T-47D breast 114%
